Results as given in PubChem BioAssay (NCATS).
Results filed as inconclusive are left out. Calls of active or inactive are those of the source. Calls come from the whole dose curve; as a rule, active = well fitted curve in the direction sought with a large enough effect; inconclusive = small, poorly fitted or top-dose-only effect, or another doubt; inactive = no such curve, though single readings can be large; an effect the other way counts as inactive or inconclusive.

How the values were obtained:
[1] = Quantitative High-Throughput drug screen in 47 multiple myeloma cell lines against the NCATS MIPE library collection: KMS27_JCRB cell viability assay (AID 1918970); note: nearly all actives have a fitted effect of over 30% in size
Summary of the method: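 Myeloma cells (500 per well) were exposed to MIPE 4.0 compounds for 48 h at 37 °C, 5% CO2; viability was read as ATP luminescence with CellTiter-Glo, normalized to DMSO-only (100%) and media-only (0%) wells.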

[2] = Quantitative High-Throughput drug screen in 47 multiple myeloma cell lines against the NCATS MIPE library collection: KMS12BM_JCRB cell viability assay (AID 1918971); note: nearly all actives have a fitted effect of over 35% in size
Summary of the method: (§1)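 qHTS of the MIPE 4.0 collection: 500 myeloma cells/well, 48 h drug exposure at 37C in 5% CO2, then CellTiter-Glo for 5 min at room temperature before luminescence reading.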

[3] = Quantitative High-Throughput drug screen in 47 multiple myeloma cell lines against the NCATS MIPE library collection: KMS12PE_JCRB cell viability assay (AID 1918972); note: nearly all actives have a fitted effect of over 30% in size; for viability: series mostly up to about 46 µM
Summary of the method: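 Relative luminescence from CellTiter-Glo served as the viability signal, referenced to DMSO-treated (100%) and cell-free medium (0%) controls. Treatment lasted 48 hours at 37C with 500 cells per well.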

[4] = Quantitative High-Throughput drug screen in 47 multiple myeloma cell lines against the NCATS MIPE library collection: KMS26_JCRB cell viability assay (AID 1918975); note: nearly all actives have a fitted effect of over 45% in size
Summary of the method: as §1

[5] = Quantitative High-Throughput drug screen in 47 multiple myeloma cell lines against the NCATS MIPE library collection: MOLP8_DSMZ cell viability assay (AID 1918977); note: nearly all actives have a fitted effect of over 45% in size
Summary of the method: (§2)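 Readout: median RLU from CellTiter-Glo after 5 min at room temperature. Preceding step was 48 h drug treatment of 500 cells/well at 37 °C, 5% CO2, with DMSO-only and media-only control wells.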

[6] = Quantitative High-Throughput drug screen in 47 multiple myeloma cell lines against the NCATS MIPE library collection: NCIH929_DSMZ cell viability assay (AID 1918978); note: nearly all actives have a fitted effect of over 35% in size
Summary of the method: as §2

[7] = Quantitative High-Throughput drug screen in 47 multiple myeloma cell lines against the NCATS MIPE library collection: OCIMY1_PLB cell viability assay (AID 1918979); note: nearly all actives have a fitted effect of over 35% in size; for viability: series mostly up to about 46 µM
Summary of the method: as §2

[8] = Quantitative High-Throughput drug screen in 47 multiple myeloma cell lines against the NCATS MIPE library collection: MM1S_ATCC cell viability assay (AID 1918980); note: nearly all actives have a fitted effect of over 45% in size
Summary of the method: as §2

[9] = Quantitative High-Throughput drug screen in 47 multiple myeloma cell lines against the NCATS MIPE library collection: KMS20_JCRB cell viability assay (AID 1918973); note: nearly all actives have a fitted effect of over 45% in size
Summary of the method: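 CellTiter-Glo ATP luminescence gave viability after 48 h compound treatment at 37C of 500 multiple myeloma cells per well. Normalisation used DMSO-only wells as 100% and media-only wells as 0% viability; primary qHTS of approved and investigational drugs.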

[10] = Quantitative High-Throughput drug screen in 47 multiple myeloma cell lines against the NCATS MIPE library collection: MMM1_PLB cell viability assay (AID 1918976); note: nearly all actives have a fitted effect of over 35% in size
Summary of the method: as §2

Measured: Potency
Potency is the fitted concentration of half-maximal effect.

O=NN(CCCl)C(=O)NC1CCCCC1
not listed: [9] | [10]
inactive: all other assays above

Nc1[nH]c(=O)ncc1F
active: [10] 8.33 µM
not listed: [4] | [5] | [8]
inactive: all other assays above

CC(C)C1CCC(C(=O)N[C@H](Cc2ccccc2)C(=O)O)CC1 (some centres not stated)
active: [8] 16.6 µM
inactive: [1] | [3] | [9] | [4] | [6]

CNC1CCCN(c2c(F)cc3c(=O)c(C(=O)O)cn(C4CC4)c3c2OC)C1 (configuration not stated)
active: [1] 0.0209 µM | [6] 1.48 µM | [8] 11.8 µM
inactive: [2] | [9] | [7]

Cc1cc(NS(=O)(=O)c2ccc(N)cc2)no1
active: [8] 9.35 µM
not listed: [5] | [6] | [10]
inactive: all other assays above

CC(C)(Sc1cc(C(C)(C)C)c(O)c(C(C)(C)C)c1)Sc1cc(C(C)(C)C)c(O)c(C(C)(C)C)c1
active: [8] 4.18 µM
inactive: [1] | [2] | [4] | [5]

Cc1ccc(S(=O)(=O)N[C@@H](Cc2ccccc2)C(=O)CCl)cc1
active: [1] 13.2 µM | [2] 18.7 µM | [3] 16.6 µM | [4] 18.7 µM | [10] 20.9 µM | [5] 14.8 µM | [6] 10.5 µM | [7] 23.5 µM | [8] 11.8 µM

NC(=O)N1c2ccccc2CC(=O)c2ccccc21
inactive: [1] | [3] | [9] | [4] | [5] | [6]

CCOC(=O)[C@H](CCc1ccccc1)N[C@H]1CCc2ccccc2N(CC(=O)O)C1=O
active: [1] 9.35 µM | [2] 29.6 µM | [3] 8.33 µM | [9] 5.9 µM | [10] 18.7 µM | [6] 26.4 µM | [7] 23.5 µM | [8] 8.33 µM

COc1ccccc1OCC(O)COC(N)=O (configuration not stated)
inactive: [1] | [2] | [3] | [4] | [5] | [6]

CCCCS(=N)(=O)CCC(N)C(=O)O (configuration not stated)
not listed: [5] | [9] | [10]
inactive: all other assays above

O=C(N[C@H](CO)[C@H](O)c1ccc([N+](=O)[O-])cc1)C(Cl)Cl
not listed: [9] | [10]
inactive: all other assays above

Nc1nc(=S)c2[nH]cnc2[nH]1
active: [2] 5.9 µM | [9] 1.32 µM | [4] 6.62 µM | [6] 1.32 µM | [7] 8.33 µM | [8] 3.72 µM
inactive: [1]

CC(N)C12CC3CC(CC(C3)C1)C2 (configuration not stated)
not listed: [2] | [5] | [10]
inactive: all other assays above

Cc1onc(-c2ccccc2Cl)c1C(=O)N[C@@H]1C(=O)N2[C@@H]1SC(C)(C)[C@@H]2C(=O)O
active: [8] 14.8 µM
not listed: [4] | [5] | [9]
inactive: all other assays above

O=C(O)c1ccc(-n2nc(-c3ccccc3O)nc2-c2ccccc2O)cc1
active: [1] 18.7 µM | [2] 20.9 µM

COc1ccc(-c2ccc3cc(C(=O)O)ccc3c2)cc1C12CC3CC(CC(C3)C1)C2
active: [2] 2.35 µM | [10] 2.64 µM | [8] 5.26 µM
not listed: [5] | [9]
inactive: all other assays above

O=C(O)CSCC(=O)NC1CCSC1=O (configuration not stated)
not listed: [9] | [10]
inactive: all other assays above

OCc1ccc(-c2nn(Cc3ccccc3)c3ccccc23)o1
inactive: [1] | [7]
active: [2] 10.5 µM | [9] 1.87 µM | [10] 1.05 µM | [6] 14.8 µM | [8] 4.18 µM

Cn1c(=O)c2c(ncn2CC(O)CO)n(C)c1=O (configuration not stated)
inactive: all assays above

CNNCc1ccc(C(=O)NC(C)C)cc1
active: [2] 4.69 µM | [4] 18.7 µM | [10] 8.33 µM
inactive: [1] | [3] | [6] | [7]

NNC(=O)c1ccncc1
not listed: [5] | [8] | [10]
inactive: all other assays above

C[C@@H]1C[C@H]2[C@@H]3CCC4=CC(=O)C=C[C@]4(C)[C@@]3(Cl)[C@@H](O)C[C@]2(C)[C@@]1(OC(=O)c1ccco1)C(=O)CCl
active: [1] 10.5 µM | [2] 18.7 µM | [3] 4.69 µM | [9] 7.43 µM | [4] 14.8 µM | [10] 18.7 µM | [6] 3.32 µM

O=C(O)C1CCCN(CCC=C(c2ccccc2)c2ccccc2)C1 (configuration not stated)
active: [5] 0.0059 µM | [8] 9.35 µM
not listed: [2] | [7]
inactive: all other assays above

Cc1ccnc2c1NC(=O)c1cccnc1N2C1CC1
active: [1] 1.87 µM | [8] 4.69 µM
inactive: [2] | [3] | [4] | [7]

CCOCC(O)COc1ccc(NC(=O)CC[S+](C)C)cc1 (configuration not stated)
inactive: [1] | [2] | [9] | [5] | [6]

CCCCc1oc2ccc(NS(C)(=O)=O)cc2c1C(=O)c1ccc(OCCCN(CCCC)CCCC)cc1
active: [1] 14.8 µM | [2] 14.8 µM | [3] 9.35 µM | [9] 9.35 µM | [4] 14.8 µM | [10] 7.43 µM | [5] 16.6 µM | [6] 18.7 µM | [7] 20.9 µM | [8] 20.9 µM

CC[C@H](NC(C)C)[C@H](O)c1ccc(O)c2[nH]c(=O)ccc12
active: [2] 0.0235 µM | [8] 0.235 µM
not listed: [5] | [10]
inactive: all other assays above

CNCC[C@H](Oc1cccc2ccccc12)c1cccs1
active: [1] 23.5 µM | [2] 18.7 µM | [4] 7.43 µM | [10] 29.6 µM | [6] 1.87 µM | [7] 18.7 µM | [8] 2.35 µM

CCn1cc(C(=O)O)c(=O)c2cc(F)c(N3CCN(C)CC3)cc21
inactive: [1] | [3] | [4] | [5] | [6]
active: [2] 2.64 µM

COc1cc(NCc2ccc3nc(N)nc(N)c3c2C)cc(OC)c1OC
active: [1] 0.59 µM | [2] 13.2 µM | [3] 0.935 µM | [9] 7.43 µM | [4] 5.9 µM | [10] 8.33 µM | [6] 3.72 µM | [7] 13.2 µM | [8] 8.33 µM

CCCc1cc(C(N)=S)ccn1
not listed: [4] | [8] | [10]
inactive: all other assays above

COc1cc(NS(=O)(=O)c2ccc(N)cc2)nc(OC)n1
inactive: [1] | [2] | [3] | [4] | [6] | [7]

CN(C)CCc1c[nH]c2ccc(C[C@H]3COC(=O)N3)cc12
inactive: [1] | [2] | [3] | [4] | [6] | [7]

CC(C)C[C@H](NC(=O)[C@H](CCc1ccccc1)NC(=O)CN1CCOCC1)C(=O)N[C@@H](Cc1ccccc1)C(=O)N[C@@H](CC(C)C)C(=O)[C@@]1(C)CO1
active: [1] 0.001 µM | [2] 0.0053 µM | [3] 0.001 µM | [4] 0.0132 µM | [10] 0.0833 µM | [5] 0.0019 µM | [6] 0.001 µM | [7] 0.0093 µM | [8] 0.0023 µM

Nc1nc(F)nc2c1ncn2[C@@H]1O[C@H](CO)[C@@H](O)[C@@H]1O
active: [1] 0.662 µM | [2] 0.209 µM | [3] 0.235 µM | [9] 0.264 µM | [4] 0.235 µM | [10] 0.469 µM | [6] 0.209 µM | [7] 0.469 µM | [8] 0.209 µM

COc1c(N2CCNC(C)C2)c(F)cc2c(=O)c(C(=O)O)cn(C3CC3)c12 (configuration not stated)
inactive: [1] | [3] | [5] | [7] | [8]

CN1CCN(c2c(F)cc3c(=O)c(C(=O)O)cn(CCF)c3c2F)CC1
inactive: [1] | [3] | [6]

C1CCC(C(CC2CCCCN2)C2CCCCC2)CC1 (configuration not stated)
active: [2] 9.35 µM | [3] 8.33 µM | [9] 6.62 µM | [4] 16.6 µM | [10] 8.33 µM | [5] 16.6 µM | [6] 20.9 µM | [7] 29.6 µM | [8] 6.62 µM

Oc1c(Cl)cc(Cl)c2cccnc12
active: [2] 4.69 µM | [3] 14.8 µM | [9] 11.8 µM | [4] 14.8 µM | [10] 16.6 µM | [6] 10.5 µM | [7] 18.7 µM | [8] 7.43 µM

O=P(O)(O)C(O)(Cc1cccnc1)P(=O)(O)O
inactive: [1] | [3] | [6] | [7] | [8]
active: [4] 0.0017 µM

CCn1cc(C(=O)O)c(=O)c2cc(F)c(N3CCNCC3)cc21
inactive: [1] | [9] | [10] | [6] | [7]
